Measurements: PubChem BioAssay (NCI)
Compounds without any hit were thinned out: in the full panel of roughly 83,000, 20% have a hit.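 Negative percent growth values reflect cell death: -40 means 40% of the cells present at the start died, and -100 means all died.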 Calls of active or inactive are those of the source. Rule for the calls: active = growth percent below 10; inactive = the rest.

Key:
Assay in all cases: NCI-60 one-dose screen, 48 h (100 = growth as untreated, 0 = no growth, -100 = all killed)
Settings in all cases: 10 µM unless noted
SR leukemia = test system: SR leukemia
RPMI-8226 leukemia = test system: RPMI-8226 leukemia
OVCAR-8 ovarian = test system: OVCAR-8 ovarian
OVCAR-5 ovarian = test system: OVCAR-5 ovarian
OVCAR-4 ovarian = test system: OVCAR-4 ovarian
SK-OV-3 ovarian = test system: SK-OV-3 ovarian
IGROV1 ovarian = test system: IGROV1 ovarian
OVCAR-3 ovarian = test system: OVCAR-3 ovarian
HS 578T breast = test system: HS 578T breast
NCI/ADR-RES ovarian = test system: NCI/ADR-RES ovarian
T-47D breast = test system: T-47D breast
BT-549 breast = test system: BT-549 breast
MDA-MB-435 melanoma = test system: MDA-MB-435 melanoma
SW-620 colon = test system: SW-620 colon
HCT-116 colon = test system: HCT-116 colon
HCC-2998 colon = test system: HCC-2998 colon
KM12 colon = test system: KM12 colon
MDA-MB-468 breast = test system: MDA-MB-468 breast
MCF7 breast = test system: MCF7 breast

Measured: growth

O=C(N1c2ccccc2Sc2ccccc21)n1ccc2cccnc21
inactive: SR leukemia 12.1% | RPMI-8226 leukemia 40.4% | OVCAR-8 ovarian 88.1% | OVCAR-5 ovarian 98.5% | OVCAR-4 ovarian 65.6% | SK-OV-3 ovarian 79.9% | IGROV1 ovarian 72% | OVCAR-3 ovarian 82% | HS 578T breast 70.7% | NCI/ADR-RES ovarian 57.7% | T-47D breast 27.7% | BT-549 breast 60.2% | MDA-MB-435 melanoma 19.7% | SW-620 colon 58.4% | HCT-116 colon 34.9% | HCC-2998 colon 85.1% | KM12 colon 49.2% | MDA-MB-468 breast 51.8%

O=C(O)Cn1c(O)c(/C=C2/C=c3cc4c(cc3=NC2=O)OCCO4)sc1=S
inactive: SR leukemia 89.2% | RPMI-8226 leukemia 98.2% | OVCAR-8 ovarian 110% | OVCAR-5 ovarian 112% | OVCAR-4 ovarian 109% | SK-OV-3 ovarian 129% | IGROV1 ovarian 114% | OVCAR-3 ovarian 110% | HS 578T breast 107% | NCI/ADR-RES ovarian 103% | T-47D breast 104% | BT-549 breast 104% | MDA-MB-435 melanoma 102% | SW-620 colon 113% | MCF7 breast 86.3% | HCT-116 colon 103% | KM12 colon 104% | MDA-MB-468 breast 111%

CCCCSc1nc(Nc2ccc(C(C)=O)cc2)c(C#N)c(-c2ccc(OC)cc2)n1
inactive: SR leukemia 70.9% | RPMI-8226 leukemia 91% | OVCAR-8 ovarian 27.5% | OVCAR-5 ovarian 57.9% | SK-OV-3 ovarian 106% | IGROV1 ovarian 38.5% | OVCAR-3 ovarian 20.8% | HS 578T breast 66.1% | NCI/ADR-RES ovarian 58.1% | T-47D breast 64.3% | BT-549 breast 75.3% | MDA-MB-435 melanoma 75.4% | SW-620 colon 63.2% | MCF7 breast 65.4% | HCT-116 colon 32.5% | KM12 colon 95.3% | MDA-MB-468 breast 67.5%
active: OVCAR-4 ovarian -45.4%

CC(=O)c1cccc(NC(=O)CCC(=O)NS(=O)(=O)c2ccc(C)cc2)c1
inactive: SR leukemia 99.3% | RPMI-8226 leukemia 99.8% | OVCAR-8 ovarian 106% | OVCAR-5 ovarian 110% | OVCAR-4 ovarian 118% | SK-OV-3 ovarian 99.6% | IGROV1 ovarian 115% | OVCAR-3 ovarian 128% | HS 578T breast 111% | NCI/ADR-RES ovarian 112% | T-47D breast 106% | BT-549 breast 107% | MDA-MB-435 melanoma 112% | SW-620 colon 111% | HCT-116 colon 101% | HCC-2998 colon 117% | KM12 colon 104% | MDA-MB-468 breast 122%

Cc1ccc(C(SCCNCc2cc(N(C)C)ccn2)(c2ccccc2)c2ccccc2)cc1
inactive: OVCAR-4 ovarian 11.4%
active: SR leukemia -45.1% | RPMI-8226 leukemia -54.6% | OVCAR-8 ovarian -52.5% | OVCAR-5 ovarian -19.9% | SK-OV-3 ovarian -10.5% | IGROV1 ovarian 6.28% | OVCAR-3 ovarian -46.7% | HS 578T breast -45.7% | NCI/ADR-RES ovarian -56.8% | T-47D breast -39% | BT-549 breast -51.8% | MDA-MB-435 melanoma -75.4% | SW-620 colon -79.4% | MCF7 breast -80.5% | HCT-116 colon -80.5% | KM12 colon -40.1% | MDA-MB-468 breast -69.5%

COc1ccc(-c2ccnc(SCc3cc4ccccc4[nH]c3=O)n2)cc1
inactive: SR leukemia 14.9% | RPMI-8226 leukemia 65.5% | OVCAR-8 ovarian 56.3% | OVCAR-5 ovarian 82.1% | OVCAR-4 ovarian 41.5% | SK-OV-3 ovarian 82.4% | IGROV1 ovarian 75% | OVCAR-3 ovarian 81.6% | HS 578T breast 48.2% | NCI/ADR-RES ovarian 26.9% | T-47D breast 70.2% | BT-549 breast 29.7% | SW-620 colon 35.1% | HCT-116 colon 31% | HCC-2998 colon 59.6% | KM12 colon 57.3%
active: MDA-MB-435 melanoma 1.7% | MDA-MB-468 breast 6.26%

COc1ccc2c(c1)c(-c1cc3nc(-c4cn(C)c5ncccc45)cc(N)n3n1)cn2C
active: SR leukemia -19.3% | RPMI-8226 leukemia -20.6% | OVCAR-8 ovarian -41.5% | OVCAR-5 ovarian -7.9% | OVCAR-4 ovarian -5.11% | SK-OV-3 ovarian -57% | IGROV1 ovarian -58.1% | OVCAR-3 ovarian -12.4% | HS 578T breast -26.8% | NCI/ADR-RES ovarian 9.49% | T-47D breast -48.5% | BT-549 breast -84.7% | MDA-MB-435 melanoma -62.4% | SW-620 colon -70.4% | HCT-116 colon -89% | HCC-2998 colon -100% | KM12 colon -69.3% | MDA-MB-468 breast -89.6%

CCOC(=O)c1ccc(Nc2nc(NN)nc(-c3ccc(F)cc3)c2C#N)cc1
inactive: SR leukemia 72.4% | RPMI-8226 leukemia 103% | OVCAR-8 ovarian 112% | OVCAR-5 ovarian 99.5% | OVCAR-4 ovarian 98.3% | SK-OV-3 ovarian 116% | IGROV1 ovarian 109% | OVCAR-3 ovarian 103% | HS 578T breast 100% | NCI/ADR-RES ovarian 110% | T-47D breast 94.7% | BT-549 breast 111% | MDA-MB-435 melanoma 111% | SW-620 colon 111% | HCT-116 colon 102% | HCC-2998 colon 105% | KM12 colon 109%
